Active and inactive are the calls of the source.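 The calls were made as follows: active = inhibition of at least 50% at 50 µM, meaning an activity change of -50% or lower; inconclusive = inhibition above 30% but under 50% at 50 µM; inactive = inhibition of 30% or less at 50 µM.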

A short description of this experiment: qHTS Assay for Iinhibitors of HIV-1 Budding by Blocking the Interaction of PTAP/TSG101: Hit Validation in Viral Budding Asaay. Conditions: HeLa pNL4-3 HIV-1 budding, supernatant RT activity, 18 h; at 50 µM (top of the series). The source says:
Stages of the HIV-1 replication cycle, specifically virus assembly and release, provide underexploited targets for the development of novel antiviral inhibitors. The late stages of HIV-1 replication are mediated by the Gag precursor protein, Pr55Gag. Expression of Pr55Gag is both necessary and sufficient for the production of virus-like particles from Gag-expressing cells. The Gag protein hijacks key host proteins involved in endocytic machinery of the host cell to promote endosomal processing and viral budding. The budding process requires a direct interaction between a […] (PTAP) motif in the p6 domain of Gag and the cellular endosomal sorting protein known as Tsg101. In this way, the Gag PTAP motif promotes the host cells to recruit viral particles to the plasma membrane where the new viral particles are released, effectively turning the host cells into viral factories. A fluorescence anisotropy assay has been developed to quantitatively measure the PTAP-Tsg101 interaction which can be used to screen for inhibitors of this interaction. In this hit validation assay the readout is the release of reverse transcriptase (RT) activity into the medium of HeLa cells transfected with the full-length HIV-1 molecular clone pNL4-3. RT release from virus-producing cells occurs upon budding of virus from the cell surface. Small molecules that block the PTAP/Tsg101 interaction will reduce RT release. HeLa cells will also be transfected with a luciferase expression vector; compounds that are cytotoxic will reduce luciferase expression. NIH Molecular Libraries Probe Production Network [MLPCN] NIH Chemical Genomics Center [NCGC] MLPCN Grant: 1 R03 MH087464-01A1 PI Name: Dr. Eric Freed, NCI
Virus producing cells were treated with 12.5, 25 & 50 uM of each compound and 18 hr after treatment virus supernatant was collected from the cells. Reverse transcriptase (RT) activity in the virus supernatant is then measured.
(qHTS replaces the single test concentration by a dilution series.)
For the compound `CN1CCc2c(sc(NC(=O)CSc3ccc(F)cc3)c2-c2nc3ccccc3s2)C1`, the activity change, negative = inhibition was -59.8% (active). The value for `O/C=c1\ccc2cccc3nc(C(F)(F)F)nc1c23` was -89.5% (active); that for `COc1cccc(C(=O)c2sc3nc(-c4ccccc4)cc(C(F)(F)F)c3c2N)c1` was -91.8% (active); that for `COc1cccc2c1C(=O)c1c(O)c3c(c(O)c1C2=O)CC(O)(C(=O)CO)CC3OC1CC(N(C)C)C(O)C(C)O1` (centres undefined) was -84% (active).
